From PubChem BioAssay
In the library only some 14% were active in any assay of this set; here they are far more common.
Pf growth 96h – Primary qHTS for delayed death inhibitors of the malarial parasite plastid, 96 hour incubation; P. falciparum luciferase reporter growth, 96 h; Potency, µM (titrated, usually from 28.7 µM), without a hit: top-dose activity change, negative = inhibition, actives largely listed as inhibitors; actives 6.9% (n = 320,000); further: potency means the concentration at half of the fitted maximal effect
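96 h incubation, 37 C, 5% CO2, of luciferase-reporter P. falciparum-infected RBCs (2% hematocrit, 0.05% parasitemia final) with test compounds; endpoint luminescence.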
Marburg entry inh – qHTS for inhibitors of binding or entry into cells for Marburg Virus; Marburg virus pseudotyped entry inhibition, cell reporter; Potency, µM (top dose mostly 37.8 µM), inactives show top-dose activity change, negative = inhibition, hits mostly inhibitors; actives 1.8% (n = 300,000); calls by dose curve; tested in HEK293 cells; further: potency means the concentration at half of the fitted maximal effect
HCV inhibitor – qHTS Assay for Inhibitors of Hepatitis C Virus (HCV) | Huh7.5.1 HCVcc-Cre infection, luciferase reporter, 44 h | Potency, µM (doses to about 41.8 µM), inactives show at the highest dose activity change, negative = inhibition, usual class: inhibitors | actives 3.4% (n = 340,000); further: potency means the concentration at half of the fitted maximal effect
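1,000 cells/well; 4 h culture; + compound; + HCVcc-Cre (~0.5 moi); 44 h; luciferase substrate, RT 15 min; read 15 sec.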
HCMV inh – qHTS Assay for inhibitors of the human cytomegalovirus (HCMV). HFF cells, HCMV-luciferase reporter, 72 h; hits give low values. activity change, negative = inhibition, % at 57.5 µM. actives 4.5% (n = 410,000). AID 1259415, 2018; in the data active means activity change below about -60%; inconclusive means no clear call, values can overlap the other calls; inactive means above about -39%
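Two compound doses tested in HFFs infected with HCMV-luciferase, MOI 1 PFU/cell, 72 h at 37C. Lysate luminescence read with OneGlo; data normalized against buffer-only and 10uM Salinomycin inhibitor controls.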
Lassa entry inh – qHTS for Inhibitors of binding or entry into cells for Lassa Virus; AID 540256, 2011; Lassa virus pseudotype entry inhibition, cell reporter; actives 1.2% (n = 300,000); Potency, µM (highest dose often 37.9 µM), for inactives: top-dose activity change, negative = inhibition, most hits filed as inhibitors; calls by dose curve; tested in HEK293 cells; further: potency means the concentration at half of the fitted maximal effect; nearly all actives have a fitted effect of over 50% in size
Pf growth 48h – Primary qHTS for delayed death inhibitors of the malarial parasite plastid, 48 hour incubation. actives 5.9% (n = 310,000). P. falciparum luciferase growth in erythrocytes, 48 h. Potency, µM (titrated, usually from 28.7 µM), for the others: top-dose activity change, negative = inhibition, actives largely listed as inhibitors. AID 504832, 2011; further: potency means the concentration at half of the fitted maximal effect
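Erythrocytes infected with P. falciparum carrying an integrated firefly luciferase reporter (2% hematocrit, 0.1% parasitemia final) were exposed to compounds in RPMI 1640 with 0.5% Albumax at 37 C, 5% CO2. Growth inhibition was scored as reduced luminescence.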
Active calls of the source: *; ? = inconclusive; / = no result shown; + = active, no number; [ ] = another dose, or the depositor's remark. Unless noted, the call rests on the fitted dose curve; in most records, active means well fitted inhibition curve with a large enough effect; inconclusive means small, poorly fitted or top-dose-only effect, or another doubt; inactive means no such curve, though single readings can be large or run the other way. On the % scale 0 is the no-effect control and ±100 the full control effect.

SMILES	Pf growth 96h	Marburg entry inh	HCV inhibitor	HCMV inh	Lassa entry inh	Pf growth 48h
CCc1ccc(CN(C)C(=O)CCc2nc3ccccc3n(-c3ccc(OC)cc3)c2=O)cc1	13µM*	10µM*	?	-68*	14µM*	?
COc1ccc(Cl)cc1NC(=O)CN(C)CC(=O)Nc1cc(OC)c(OC)c(OC)c1	?	/	?	41	/	15µM*
Cc1nc2ccccc2n1CC(O)COc1ccccc1Cl (stereo not drawn)	?	/	?	-74*	/	?
Cc1ccc2c(c1)[C@@H]1CN(C)CC[C@@H]1N2S(=O)(=O)c1ccc([N+](=O)[O-])cc1	?	?	9%	-10	-25%	?
Cc1ccc(N2C(=O)c3cccc4c(N)ccc(c34)C2=O)c2cccnc12	?	/	14%	+	/	?
NNC(=O)c1cc2c(N3CCC(Cc4ccccc4)CC3)ncnc2s1	?	-14%[46.1 µM]	?	?	10µM*	?
COc1ccc(S(=O)(=O)N2CCN(Cc3nc4ccc(C)cc4o3)CC2)cc1	/	/	/	6	?	/
CCN1C(=O)C(CC(=O)NCCc2ccccc2)N(NC(=O)c2ccc(Br)cc2)C1=S (stereo not drawn)	/	/	/	-15	/	/
N#Cc1ccccc1OCC(=O)Nc1cc(S(=O)(=O)N2CCCCC2)ccc1N1CCOCC1	/	?	?	-2	-18%	/
Cc1ccc(C(=O)O)cc1[N+](=O)[O-]	16%	/	11%	-39	/	18%
COc1ccc(C2C(C(=O)Nc3ccccc3)=C(C)Nc3nc(-c4ccccc4)nn32)cc1OC (stereo not drawn)	/	-2%[46.1 µM]	/	-37	-16%[46.1 µM]	/
O=C(NC1CCCCC1)c1c[nH]c2ccc(S(=O)(=O)Nc3ccccc3F)cc2c1=O	/	10%[46.1 µM]	/	29	7%[46.1 µM]	/
COc1cc(NC(=O)CCc2c(C)nn(-c3ccc4nncn4n3)c2C)cc(OC)c1OC	/	/	/	-11	4%[46.1 µM]	/
Cc1cc(NC(=O)CCC(=O)N(Cc2cccs2)C(C(=O)NC2CCCC2)c2ccncc2)no1 (stereo not drawn)	18%	-2%	-9%	67	-4%	-28%
CC1CCN(CCn2c(=S)[nH]c3ccccc3c2=O)CC1	?	-19%[46.1 µM]	14%	-14	0%[46.1 µM]	6%
O=C1C=C(OCCF)CC(c2ccccc2C(F)(F)F)O1 (stereo not drawn)	/	/	/	-10	/	/
Cc1ccc(Cn2ncc3c(N4CCN(Cc5ccc(Cl)cc5)CC4)ncnc32)cc1	-14%	2.8µM*	4.5µM*	-82*	?	?
COC(=O)[C@]12CCCCC=C1N(CCC1=CCCCC1)C(=O)[C@H](CC(=O)NCc1ccccc1)C2	/	/	/	3	/	/
CCc1ccc2oc(=O)cc(CN3CCN(c4ccc(F)cc4)CC3)c2c1	?	?	?	-20	?	?
COC(=O)[C@@H](CC(C)C)NS(=O)(=O)N(Cc1ccccc1)[C@@H](CC(C)C)C(=O)OC	?	/	-17%	?	/	13µM*
CCOc1ccc(S(=O)(=O)N2CCOCC2)cc1NS(=O)(=O)c1ccc(OC)c([N+](=O)[O-])c1	-20%	9%	-7%	-8	7%	6%
COc1c(N2CCN[C@H](C)C2)c(F)cc2c(=O)c(C(=O)O)cn(C3CC3)c12	?	/	14%	/	/	?
CCOC(=O)C1CCN(S(=O)(=O)c2cc(-c3onc(C)c3C)ccc2C)CC1	/	/	/	61	-12%[46.1 µM]	/
CCOC(=O)c1ccc(CN(Cc2ccccc2C)S(=O)(=O)c2ccc(F)c(C(=O)Nc3cccc(OC)c3)c2)cc1	/	/	/	24	-5%[46.1 µM]	/
Cc1cccc(NC(=O)CCc2nc3sc4c(c3c(=O)[nH]2)CCCC4)c1	3%	?	14%	9	?	10%
SMILES	Pf growth 96h	Marburg entry inh	HCV inhibitor	HCMV inh	Lassa entry inh	Pf growth 48h
COc1ccccc1CNC(=O)c1ccc(-c2ccccc2)cc1	?	?	?	-6	-3%[46.1 µM]	-1%
O=C(NC1CCCCC1)c1ccc(-c2cn[nH]c2)c2ccoc12	/	/	/	31	/	/
COc1ccc(-c2ccc(C)cc2)cc1[C@H]1[C@@H]2C=CCC[C@@]2(C)C(=O)N1Cc1ccccc1	?	/	4%	-22	/	12µM*
O=c1[nH]sc2cc(F)ccc12	?	?	?	-98*	-25%	-3%
S=C(Nc1ccccc1)N1CCN(c2ccc(N3CCOCC3)nn2)CC1	0%	9%[46.1 µM]	8%	-21	2%	11%
CCOc1ccc(CC(=O)Nc2c(C(=O)Nc3ccccc3)oc3ccccc23)cc1OCC	0.93µM*	?	-10%	-35	-28%	-1%
Cc1cc(=O)n2c3c(c4c(cc13)c(CN(C)C)cc(=O)n4C)OC2	/	?	?	-72*	-15%	/
COc1ccccc1C1CC(c2ccc(Br)cc2)=NN1C(=O)c1cccnc1 (stereo not drawn)	1.9µM*	-27%	?	35	?	4.1µM*
O=C(c1cccs1)c1no[n+]([O-])c1C(=O)c1cccs1	-3%[5.75 µM]	-14%	10µM*	/	-5%	47%
COC(=O)c1cnc(Nc2nc(C(N)c3ccccc3Cl)cs2)nc1C(F)(F)F (stereo not drawn)	/	/	/	-17	/	/
N#CCCN1CCC(N)=NC1=NC#N	/	/	/	61	/	/
c1ccc(CNc2nc(NCc3ccccc3)c3ccccc3n2)cc1	0.74µM*	?	?	/	10µM*	1.2µM*
CCCCCS(=O)(=O)c1oc(-c2cccs2)nc1S(=O)(=O)c1ccc(C)cc1	/	-1%[46.1 µM]	/	-88*	-10%[46.1 µM]	/
Cc1ccc(-n2nc3c(=O)n(CCCC(=O)NCc4ccccc4Cl)nc(C)c3c2C)cc1	2.6µM*	/	5%	?	/	?
COC(=O)C(CCSC)NC(=O)Cn1ncc2c(=O)oc3ccccc3c21 (stereo not drawn)	12µM*	/	3%	-1	/	/
Cc1ccc2ncnc(Nc3ccccc3)c2c1	5%	-5%[46.1 µM]	-4%	-18	-1%	-12%
CCOC(=O)C1=C(CS(=O)(=O)c2ccc(F)cc2)NC(=O)NC1c1ccc(O)c(O)c1 (stereo not drawn)	34%	/	19%	-30	/	17%
COc1cccc(/C=N/NC(=S)Nc2cccc(S(=O)(=O)N(C)C)c2)c1	3%	/	-23%	0	/	?
